High-throughput results deposited in PubChem BioAssay by several laboratories.
CYP2C19 activ – human CYP2C19 activators, primary screen, biochemical, luminescence. Cytochrome P450 2C19 (Homo sapiens), P33261. recombinant CYP2C19, luciferin-H EGE luminescence; hits give high values; 0 = fully inhibited enzyme, 1 = untreated enzyme. activation factor at 5 µM. 96,000 tested, under 10 active. AID 1025, 2008;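 active means activation factor of at least 2 at 5 µM in the primary screen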;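 further: 0 = wells with 2.5 mM tranylcypromine and 1 = vehicle-only wells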
Target sequence (P33261 whole entry, looked up): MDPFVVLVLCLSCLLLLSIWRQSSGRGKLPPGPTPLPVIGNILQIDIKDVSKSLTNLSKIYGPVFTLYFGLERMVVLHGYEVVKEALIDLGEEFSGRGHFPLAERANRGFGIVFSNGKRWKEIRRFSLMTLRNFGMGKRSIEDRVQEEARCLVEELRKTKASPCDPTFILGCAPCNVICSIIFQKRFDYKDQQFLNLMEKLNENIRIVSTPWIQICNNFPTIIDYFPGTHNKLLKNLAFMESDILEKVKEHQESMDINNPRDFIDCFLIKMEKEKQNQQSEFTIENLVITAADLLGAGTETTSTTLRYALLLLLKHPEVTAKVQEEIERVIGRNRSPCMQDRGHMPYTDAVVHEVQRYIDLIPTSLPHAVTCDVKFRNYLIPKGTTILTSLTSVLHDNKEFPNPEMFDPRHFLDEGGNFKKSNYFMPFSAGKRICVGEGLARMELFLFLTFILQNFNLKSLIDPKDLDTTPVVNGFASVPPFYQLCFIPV
PostGolgi ctrl – growth inhibition of yeast control strain, primary screen, counter-screen for post-Golgi transport modulator project. inhibition, % at 10 µM. efflux-deficient yeast background strain, growth absorbance A615, 16 h. 5% of 98,000 active
PostGolgi yeast – phenotypic screen on post-Golgi transport, primary screen. inhibition, % at 10 µM. AID 739, 2007. post-Golgi transport phenotypic cell assay. 0.9% of 98,000 active;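 further: yeast cells grown in 1536-well plates; yeast grown about 18 h at 30C before absorbance read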
CYP2C19 inh – blockers of cytochrome P450 2C19 activity – biochemical, luminescence, ADME assay, primary screen; P33261; CYP2C19 Supersomes, luciferin-H EGE luminescence, 30 min; inhibition, % at 5 µM; 21% of 96,000 active;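 active means CYP2C19 inhibition above a set limit at 5 µM in the primary screen, cut at about 50% in these data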;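 further: plate controls were negative control wells for no effect and 2.5 mM tranylcypromine positive control for full effect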
CYP2C9 activ – human CYP2C9 activators, primary screen, biochemical, luminescence; recombinant CYP2C9, luciferin-H conversion; hits give high values; factor 1 = untreated enzyme, 0 = blocked; activation factor at 5 µM; 1.4% of 96,000 active; AID 1024, 2008;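 active means activation factor of 2 or more for CYP2C9 at a 5 µM dose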;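 further: 0 = sulfaphenazole-blocked wells and 1 = vehicle-only wells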
CYP2C9 inhib – blockers of cytochrome P450 2C9 activity – biochemical, luminescence, ADME assay, primary screen | P11712 | CYP2C9 Supersomes, luciferin-H conversion | inhibition, % at 5 µM | 20% of 96,000 active | AID 777, 2007;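 active means blocking of liver enzyme CYP2C9 beyond about 50% at 5 µM, limit read from the data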
* hit, by the source's call. Compounds with a hit are over-represented: about 32% of the library has one in this group of screens. Unless noted, no stated cut-off is given here; in the data, active means inhibition above about 30%; inactive means the rest.

`COc1c2occc2c(OC)c2c(=O)cc(C(F)(F)F)oc12` gave CYP2C19 activ 0.5, PostGolgi ctrl 5.6, PostGolgi yeast 4.1, CYP2C19 inh 48.3, CYP2C9 activ 0.8 and CYP2C9 inhib 18.9.
For O=C(c1ccc2ccccc2c1)N1CCN(c2ccc(O)cc2)CC1 the results were CYP2C19 activ 0.4, PostGolgi ctrl 10.9, PostGolgi yeast 1.3, CYP2C19 inh 62.3*, CYP2C9 activ 0.8 and CYP2C9 inhib 18.4.
CCN1c2ccccc2-c2nc3ccccc3n2C1c1cccnc1 (stereo not given) was read as CYP2C19 activ 0.8, PostGolgi ctrl 18.4, PostGolgi yeast -8.0, CYP2C19 inh 15.3, CYP2C9 activ 0.3 and CYP2C9 inhib 71.1*.
`Cc1cc2c(c(=O)o1)C1(C(=O)N(C)c3ccccc31)C(C#N)=C(N)O2` (stereo not given) gave CYP2C19 activ 1, PostGolgi ctrl 7.1, PostGolgi yeast 2.5, CYP2C19 inh 2.3, CYP2C9 activ 0.9 and CYP2C9 inhib 7.9.
Screening CC(C)CCNC(=O)Cn1c2c(c(-c3ccccc3Cl)cc1=O)CCC2 returned CYP2C19 activ 0.9, PostGolgi ctrl -4.7, PostGolgi yeast 4.0, CYP2C19 inh 12.6, CYP2C9 activ 0.4 and CYP2C9 inhib 61.6*.
O=C(NCC1CCCO1)c1c(O)c2c([nH]c1=O)CCCC2 (stereo not given) was read as CYP2C19 activ 0.9, PostGolgi ctrl 9.1, PostGolgi yeast 2.1, CYP2C19 inh 11.6, CYP2C9 activ 0.9 and CYP2C9 inhib 13.5.
`O=C(N/N=C/c1cccn1-c1ccc([N+](=O)[O-])cc1)C(O)c1ccccc1` (stereo not given) gave CYP2C19 activ 0.8, PostGolgi ctrl -2.6, PostGolgi yeast 8.0, CYP2C19 inh 15.6, CYP2C9 activ 1 and CYP2C9 inhib -2.2.
For O=C(NCc1ccc(OC(F)(F)F)cc1)C1CC(c2c(Cl)cccc2Cl)=NO1 (stereo not given) the results were CYP2C19 activ 0.1, PostGolgi ctrl 30.8*, PostGolgi yeast -5.0, CYP2C19 inh 87.3*, CYP2C9 activ 0.5 and CYP2C9 inhib 48.4.
Screening O=C(O)c1cccnc1-c1ncccc1C(=O)O returned CYP2C19 activ 0.9, PostGolgi ctrl 4.3, PostGolgi yeast 3.0, CYP2C19 inh 7.5, CYP2C9 activ 1 and CYP2C9 inhib 3.4.
COCc1nnc(NC(=O)CC(C)c2ccccc2)s1 (stereo not given) was read as CYP2C19 activ 0.7, PostGolgi ctrl 2.0, PostGolgi yeast 2.5, CYP2C19 inh 28.3, CYP2C9 activ 0.8 and CYP2C9 inhib 20.9.
`Cn1nc(-c2ccccc2)c(C(=O)Nc2ccc(Cl)cc2)c1Cl` gave CYP2C19 activ 0.4, PostGolgi ctrl 38.5*, PostGolgi yeast 10.2, CYP2C19 inh 63.1*, CYP2C9 activ 0.9 and CYP2C9 inhib 6.3.
O=c1[nH]c(-c2ccccc2O)nc2c1CCCC2 was read as CYP2C19 activ 0.9, PostGolgi ctrl 15.9, PostGolgi yeast 4.4, CYP2C19 inh 6.3, CYP2C9 activ 0.8 and CYP2C9 inhib 18.4.
Cc1ccc(C)c(S(=O)(=O)N2CCN(C(=O)c3cnccn3)CC2)c1 was read as CYP2C19 activ 0.5, PostGolgi ctrl 7.3, PostGolgi yeast 1.6, CYP2C19 inh 50.9*, CYP2C9 activ 0.5 and CYP2C9 inhib 51.1*.
COc1ccc(N2CCN(c3ccc(NC(=O)C4CCCCC4)cc3C#N)CC2)cc1 was read as CYP2C19 activ 0.9, PostGolgi ctrl -1.8, PostGolgi yeast 7.3, CYP2C19 inh 7.2, CYP2C9 activ 0.9 and CYP2C9 inhib 11.9.
For COc1ccc2cc3cc(C(=O)NCCN4CCN(c5ccccc5F)CC4)oc3nc2c1 the results were CYP2C19 activ 0.8, PostGolgi ctrl 81.0*, PostGolgi yeast 1.1, CYP2C19 inh 19.5, CYP2C9 activ 0.7 and CYP2C9 inhib 31.5.
Cc1c(C(=O)N2CCN(c3ccc(F)cc3)CC2)sc2nc(-c3ccccc3)cn12 was read as CYP2C19 activ 1, PostGolgi ctrl -3.9, PostGolgi yeast -5.4, CYP2C19 inh 0.3, CYP2C9 activ 1.1 and CYP2C9 inhib -12.0.
For N#Cc1nc(-c2cccs2)oc1NCC1CCCO1 (stereo not given) the results were CYP2C19 activ 0.5, PostGolgi ctrl 38.9*, PostGolgi yeast 6.3, CYP2C19 inh 54.6*, CYP2C9 activ 0.6 and CYP2C9 inhib 38.0.
Screening O=S(=O)(c1ccc2nc(-c3ccco3)c(-c3ccco3)nc2c1)N1CCOCC1 returned CYP2C19 activ 1, PostGolgi ctrl 4.2, PostGolgi yeast -0.2, CYP2C19 inh 2.7, CYP2C9 activ 0.1 and CYP2C9 inhib 90.7*.
Screening Cc1ccccc1-n1nnnc1Sc1nnnn1-c1ccccc1 returned CYP2C19 activ 0.1, PostGolgi ctrl 7.0, PostGolgi yeast 18.4, CYP2C19 inh 87.9*, CYP2C9 activ 0.8 and CYP2C9 inhib 16.8.
`Cc1ccc(C)c(N2CCN(C(=O)C3CCCN(S(=O)(=O)c4cnc[nH]4)C3)CC2)c1` (stereo not given) gave CYP2C19 activ 1, PostGolgi ctrl 0.1, PostGolgi yeast -5.2, CYP2C19 inh -4.5, CYP2C9 activ 1 and CYP2C9 inhib 0.3.
Screening O=C(NCCN=C1NS(=O)(=O)c2ccccc21)c1ccco1 returned CYP2C19 activ 0.9, PostGolgi ctrl 0.8, PostGolgi yeast 2.4, CYP2C19 inh 6.3, CYP2C9 activ 0.9 and CYP2C9 inhib 10.8.
O=C(Oc1nsnc1N1CCOCC1)c1ccccc1 was read as CYP2C19 activ 0.4, PostGolgi ctrl 6.4, PostGolgi yeast -6.2, CYP2C19 inh 64.4*, CYP2C9 activ 0.6 and CYP2C9 inhib 37.4.
Screening CN(C)S(=O)(=O)c1ccc(-c2cn3ccccc3n2)cc1 returned CYP2C19 activ 0.9, PostGolgi ctrl 7.8, PostGolgi yeast 0.7, CYP2C19 inh 12.5, CYP2C9 activ 0.5 and CYP2C9 inhib 54.0*.
Screening O=C(NCCn1ccc2ccccc21)c1ccc(S(=O)(=O)N2CCCCC2)cc1 returned CYP2C19 activ 0.8, PostGolgi ctrl 21.9, PostGolgi yeast 4.8, CYP2C19 inh 17.0, CYP2C9 activ 0.4 and CYP2C9 inhib 56.5*.
`CN(C)S(=O)(=O)c1ccc(N2CCCC2)c(C(=O)NC(c2ccccc2)c2ccccc2)c1` gave CYP2C19 activ 1.1, PostGolgi ctrl -9.3, PostGolgi yeast 16.9, CYP2C19 inh -6.6, CYP2C9 activ 0.5 and CYP2C9 inhib 54.4*.
COC(=O)C1=C(N)OC2=C(C(=O)CC(C)(C)C2)C1c1cccs1 (stereo not given) was read as CYP2C19 activ 0.3, PostGolgi ctrl 5.8, PostGolgi yeast -7.6, CYP2C19 inh 72.9*, CYP2C9 activ 0.2 and CYP2C9 inhib 80.9*.
For COc1ccc(OCc2nc(C#N)c(N3CCN(c4ccc(OC)cc4)CC3)o2)cc1 the results were PostGolgi ctrl 20.7 and PostGolgi yeast -1.3.
